Compound activity deposited in PubChem by National Center for Advancing Translational Sciences (NCATS).
SW480 rerep: A quantitative high throughput screen for small molecules that induce DNA re-replication in SW480 colon adenocarcinoma cells | SW480 DNA re-replication, Hoechst DNA content imaging, 48 h | Potency, µM (titrated, usually from 46.1 µM), hits mostly activators | actives 1.8% (n = 340,000); note: nearly all actives have a fitted effect of over 55% in size
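SW480 cells exposed to compounds for 48 hr at 37 C, 5% CO2, then Hoechst-stained 40 min. Nuclear DNA content imaged by fluorescence scanning (405 nm excitation, 500-530 nm emission); re-replication scored as increased high-intensity nuclei.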
KB-V1 MDR tox: qHTS assay for MDR1-selective chemotherapeutics: Primary screen using the drug-selected MDR subline cells KB-V1. KB-V1 MDR cells viability, CellTiter-Glo, 72 h. Potency, µM (titrated, usually from 46.1 µM), hits mostly cytotoxic. actives 3.4% (n = 400,000). AID 1347076, 2019; note: nearly all actives have a fitted effect of over 60% in size
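Potencies derive from concentration-effect curves fitted to normalized luminescence (CellTiter-Glo) of KB-V1 cells treated for 72 h at 37 degrees C in phenol-red-free DMEM containing 10% FBS.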
HT1080 IDH1KD tx: qHTS for induction of synthetic lethality in tumor cells producing 2HG: qHTS for the HT-1080-IDH1KD cell line | HT-1080 IDH1 knockdown viability, ATP luminescence, 48 h | Potency, µM (series often up to 46.1 µM), usual class: cytotoxic | actives 2% (n = 360,000) | AID 686971, 2013
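After a 2 h attachment period, IDH1KD HT-1080 cells took pin-transferred compound for 48 h at 37 °C; ATP-based luminescence after 10 min room-temperature reagent incubation reported viability.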
HT1080-NT tox: qHTS for induction of synthetic lethality in tumor cells producing 2HG: qHTS for the HT-1080-NT fibrosarcoma cell line; HT-1080-NT fibrosarcoma viability, CellTiter-Glo ATP luminescence, 48 h; AID 686970, 2013; Potency, µM (series often up to 46.1 µM), usual class: cytotoxic; actives 1.6% (n = 360,000);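 note: NT is the 2HG producing partner of a matched IDH1 knockdown line; nearly all actives have a fitted effect of over 55% in size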
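Viability of the 2HG-overproducing fibrosarcoma line after 48 hours of compound exposure at 37 degrees C was determined by luminescence with CellTiter-Glo, and concentration-effect curves were then fitted and categorized.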
MCF10A rereplic: A quantitative high throughput screen for small molecules that induce DNA re-replication in MCF 10a normal breast cells; AID 624296, 2012; MCF 10A DNA re-replication, Hoechst nuclear intensity, 48 h; Potency, µM (series often up to 46.1 µM), most hits filed as activators; actives 2.9% (n = 350,000); note: nearly all actives have a fitted effect of over 50% in size
KB-3-1 cytotox: qHTS assay for MDR1-selective chemotherapeutics: Primary screen using the parental adenocarcinoma cell KB-3-1 | KB-3-1 viability, CellTiter-Glo ATP luminescence, 72 h | Potency, µM (titrated, usually from 46.1 µM), usual class: cytotoxic | actives 1.4% (n = 400,000); note: nearly all actives have a fitted effect of over 60% in size
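Luminescent ATP read-out (CellTiter-Glo) measures survival of drug-naive KB-3-1 cells after 72 h compound exposure at 37 °C. Titration series was screened from lowest to highest concentration, with DMSO vehicle plates as background controls.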
A number is an active result; n = inactive; u = inconclusive; x = no result shown; ! = not confirmed by another sample; [ ] = another dose, or the depositor's remark. Sampled rows, rich in hits. Any-hit rate of the full collection: about 7.9%. Calls come from the whole dose curve; as a rule, active = well fitted curve in the direction sought with a large enough effect; inconclusive = small, poorly fitted or top-dose-only effect, or another doubt; inactive = no such curve, though single readings can be large; an effect the other way counts as inactive or inconclusive.

SMILES | SW480 rerep | KB-V1 MDR tox | HT1080 IDH1KD tx | HT1080-NT tox | MCF10A rereplic | KB-3-1 cytotox
CC(C)(C)CC(=O)N1CCN(Cc2ccc3c(c2)OCO3)CC1 | n[9.22 µM] | n | n | n | n | n
O=C1CC(SC(=Nc2ccccc2)Nc2ccccc2)C(=O)N1c1cccc(Cl)c1 (configuration not stated) | n | n | 23.1µM | u | n | u
CC(C)C(=O)Nc1ccc(NC(=O)c2ccco2)cn1 | n | n | n | n | n | n
O=C(Nc1nc2ccccc2[nH]1)C1CC1 | 20.6µM | 10.3µM | u | u | 18.4µM | u
COc1cc(OC)c2c(-c3cccc(-c4ccc(C#N)cc4)c3)cc(=O)oc2c1 | u | u | n | u | u | n
CCOC(=O)C1CCN(CC(=O)N2CCCc3c2c(=O)oc2ccc(OCc4ccccc4)cc32)CC1 | x | n | x | x | x | n
O=C(Nc1ccccc1N1CCCC1)c1cccc(-c2cc3ccccc3oc2=O)c1 | u | 3.7µM | n | n | n | n
COc1cc(CNC2CCCCCCC2)ccc1OCC(N)=O | u | n | n | n | n | n
CCOCCCNCc1cc(Br)ccc1OCc1ccccc1 | n | u | n | n | n | u
Cc1cc(Nc2ccc(F)cc2)n2c(nc3ccccc32)c1C#N | x | n | x | x | x | n
c1ccc2sc(C3CCN(Cc4nnnn4Cc4ccc5c(c4)OCO5)CC3)nc2c1 | n | 16µM | n | n | u | 23µM
O=C(CCNC(=O)c1ccccc1Cl)N/N=C\c1ccc(O)cc1 | n | n | n | n | n | n
CCN(CC(=O)Nc1c(F)cccc1F)C(=O)C1CC(=O)N(CCc2ccccc2)C1 (configuration not stated) | n | n | n | n | n | n
CCOC(=O)c1cccc(NC(=O)C2(S(=O)(=O)c3ccc(C)cc3)CC2)c1 | n | 18µM! | n | n | n | n
CC(=O)c1ccc(NC(=O)COc2ccccc2-c2nc(C)no2)cc1 | x | n | x | x | x | n
CCOC(=O)C1CCCN(C(=O)CN2C(=O)COc3ccc(C(C)(C)C)cc32)C1 (configuration not stated) | n | u | n | n | n | n
CCOc1cccc(C2C(C(=O)c3ccc(C)o3)=C(O)C(=O)N2Cc2ccccc2)c1 (configuration not stated) | n | 8.2µM | n | n | n | n
CCOC(=O)c1c(-c2ccccc2)nc2ccc(C)cn12 | n | 21µM | n | n | n | n
Cc1cccn2c(=O)c3cc(C(=O)NC(C)C)c(=N)n(Cc4ccncc4)c3nc12 | 20.6µM | n | n | n | 16.4µM | n
COc1ccc(C)cc1Nc1nc(N)c2cc(OC)c(OC)cc2n1 | u | u | 18µM | u | u | n
CCCCNC(=O)c1ccc(CS(=O)(=O)c2ccc(OC)cc2)o1 | n | n | n | n | n | n
CCC(=O)Nc1nn(CC(C)C)c2nc3ccc(C)cc3cc12 | 18.4µM | n | n | n | u | n
CCOC(=O)Cc1c(C)nc2cc(-c3ccc(C(C)(C)C)cc3)nn2c1C | x | n | x | x | x | n
COc1cc(OC)c(OC)cc1/C=C/c1cc[n+](C)c2ccccc12 | x | n | x | x | x | 15µM
COc1ccc(NS(=O)(=O)c2cccc(C(=O)N3CCCCCCC3)c2)cc1 | n | u | n | n | n | n
SMILES | SW480 rerep | KB-V1 MDR tox | HT1080 IDH1KD tx | HT1080-NT tox | MCF10A rereplic | KB-3-1 cytotox
O=C(CSc1nc2cc([N+](=O)[O-])ccc2n1-c1ccc(F)cc1)NC1CCS(=O)(=O)C1 (configuration not stated) | n | 23µM | n | n | n | n
O=C(Cc1cccs1)Nc1nc2c(s1)CCCC2 | n | 11.6µM | 1.12µM | u | u | u
COc1ccc2oc3cc(Cl)ccc3c(=O)c2c1 | x | n | n | n | x | n
CCOc1cccc(CNc2nnnn2C)c1 | n | n | n | n | n | n
Cc1cccc(NC(=O)CSc2cc(C)c(C#N)c3nc4ccccc4n23)c1 | 2.9µM | n | n | u | n | n
CCOC(=O)c1cccc(NC(=O)C2(S(=O)(=O)c3ccc(Cl)cc3)CC2)c1 | n | n | n | n | n | n
Cc1cccc2c(C(=O)N3CCCCC3)cc(-c3ccccc3)nc12 | u | u | n | n | u | n
O=C(NNc1ccccc1F)c1ccccc1 | n | u | 9.2µM | u | u | n
CCOC(=O)Cc1c(C)nc2c(-c3ccc(Cl)cc3)c(C)[nH]n2c1=O | n | u | 10µM | 12.6µM | n | u
COc1ccc(-c2nc(CSc3nnc(C)n4c3cc3occc34)c(C)o2)cc1OC | x | n | x | x | x | n
Cn1ncc([N+](=O)[O-])c1C(=O)Nc1ccc(Cl)cc1 | n | n | n | n | u | n
CCOC(=O)/C(=N\Nc1ccccc1Cl)N1CCN(Cc2ccccc2)CC1 | n | 3.66µM | n | n | u | n
COc1ccc(NC(=O)C2Cc3c(-c4ccccc4)ccnc3O2)cc1OC (configuration not stated) | x | u | u | n | x | 16µM
O=C(CCS(=O)(=O)c1ccccc1)N(CCCN1CCOCC1)c1nc2c(F)cccc2s1 | 23.1µM | u | u | n | 13µM | u
Cc1cc(-c2csc(N)n2)c(C)n1CCc1ccccc1 | n | n | n | n | n | n
COc1cc(/C=N/OCC(=O)Nc2ccc(OC(F)F)cc2)ccc1OCc1ccccc1 | u | 8.2µM | u | u | u | 23.1µM
Cc1ccccc1OCCn1c(=O)sc2ccccc21 | n | n | n | n | n | n
CC(=O)c1ccc(N2CCN(C(=O)c3cc(-c4ccncc4)nc4ccc(Cl)cc34)CC2)cc1 | n | 9.2µM | n | n | n | n
CC(C)Cn1c(N)c(C(=O)NCCN2CCOCC2)c2nc3ccccc3nc21 | n | 23µM | n | n | n | n
CCOC(=O)c1c(-c2ccccc2)nc2cc(C)ccn12 | n | 15µM | u | n | u | n
